The structures appear in SMILES notation. Several values for one entry are separate records, joined by “and”; a condition that tells them apart may be missing. Identical values can stand only once. The whole screen tested about 16,000 compounds, of which about 5,800 (36%) were called active. Inconclusive results (about 23%) are left out. The list shows a part of the results. Unmarked numbers belong to inactive results. Calls follow the shape of the dose curve; as a rule, active = well fitted curve in the direction sought with a large enough effect; inconclusive = small, poorly fitted or top-dose-only effect, or effect the other way; inactive = no such curve, though single readings can be large or run the other way.
% is scaled to controls: 0 for no effect and ±100 for the full control effect.

For this test, the target named is Cytochrome P450 2C19 (Homo sapiens) (UniProt P33261). Kind of test: Cytochrome panel assay with activity outcomes. To be noted: recombinant CYP, pro-luciferin dealkylation, luminescence, p450-cyp2c19; series mostly up to 57.1 µM.
Cytochrome P450 2C19 (Homo sapiens), sequence (P33261 whole entry, looked up): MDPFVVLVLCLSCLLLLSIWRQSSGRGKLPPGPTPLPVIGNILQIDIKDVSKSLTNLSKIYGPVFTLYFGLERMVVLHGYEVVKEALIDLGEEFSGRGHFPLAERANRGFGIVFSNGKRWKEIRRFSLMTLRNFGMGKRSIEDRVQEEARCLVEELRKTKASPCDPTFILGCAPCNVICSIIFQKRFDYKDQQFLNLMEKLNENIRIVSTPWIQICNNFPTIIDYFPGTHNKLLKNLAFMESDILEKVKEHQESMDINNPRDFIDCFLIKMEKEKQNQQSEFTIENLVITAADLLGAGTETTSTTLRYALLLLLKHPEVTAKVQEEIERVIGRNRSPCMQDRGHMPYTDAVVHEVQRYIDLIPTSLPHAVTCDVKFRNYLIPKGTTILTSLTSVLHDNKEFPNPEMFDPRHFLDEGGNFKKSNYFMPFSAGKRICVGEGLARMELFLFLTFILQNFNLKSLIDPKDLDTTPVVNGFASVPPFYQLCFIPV
Usually AC50 stands for the concentration at which the activity in the assay is half-maximal. As to `Cn1c(=O)[nH]c(=O)c2c1nc(NCCCO)n2CCCc1ccccc1`, the AC50 entry is “inactive”.

For the compound `CN1CC[C@@]2(CCN3CCc4c(oc5ccccc45)[C@@H]3C2)N(C)C1=O`, the AC50 result is “inactive”.

For `N#Cc1c(N)nc2c(c1-c1cccc(O)c1)CCCCCC2`, the AC50 is 7.08 µM (active).

Turning to `O=C(NCCN1CCOCC1)c1nn2c(c1Cl)NC(c1ccccc1)CC2C(F)(F)F` (stereo unspecified), the AC50 entry is “inactive”.

In the case of `CCN(CC)C(=O)CSc1nnc(-c2ccco2)n1N`, the AC50 entry was “inactive”.

With `Cc1cccc(C)c1NC(=O)N1CCC(N2CCCCC2)CC1`, the AC50 entry was “inactive”.

In the case of `Cc1cc(C)cc(Oc2nn[nH]n2)c1`, the AC50 entry was “inactive”.

In the case of `COc1ccc(/C=N/NC(=O)c2ccn[nH]2)cc1COc1ccc(F)cc1`, the AC50 is 3.55 µM (active).

Consider `CCC(C)[C@H](NC(=O)NC1CCN(Cc2ccccc2)CC1)C(=O)OC` (stereo partly specified), for which the AC50 entry was “inactive”.

In the case of `CC(=O)[C@@]1(O)Cc2c(O)c3c(c(O)c2[C@H](O[C@H]2C[C@H](N)[C@H](O)[C@H](C)O2)C1)C(=O)c1ccccc1C3=O`, the AC50 result is “inactive”.

For `CCC/C=C(\CCC)C(NS(=O)(=O)c1ccc(Cl)cc1)c1ccc(C(=O)OC)cc1` (stereo unspecified), the AC50 was 1.58 µM (active).

As to `O=C1CCCC2=C1C(c1ccc(OS(=O)(=O)c3ccc(Cl)cc3)cc1)C1=C(CCCC1=O)O2`, the AC50 is 3.98 µM (active).

For `Cn1c(Cc2cccc3ccccc23)nnc1SCC(=O)N1CCN(c2ccccc2)CC1`, the AC50 is 25.1 µM (active).

For `COC(=O)[C@@]1(Cc2ccc(F)cc2)[C@H]2c3cc(C(=O)N4CCCC4)n(CCc4c[nH]c5ccccc45)c3C[C@H]2CN1C(=O)c1ccccc1`, the AC50 was 10 µM (active).

`Cc1nc(SCC(=O)NCCc2ccccc2)c2oc3ccccc3c2n1`: the AC50 is 0.178 µM (active).

Regarding `Cc1ccc(S(=O)(=O)N[C@H]2COC(=O)[C@H](C)COC(=O)[C@H](C)NC(=O)C/C=C\[C@H]2C)cc1`, the activity, negative = inhibition was 16.6% [at 11.4 µM].

As for `COc1cccc(-c2ccc3ncnc(NC4CCNCC4)c3c2)c1`, the AC50 was 6.31 µM (active).

Turning to `N#Cc1cccc(NC(=O)N2CCCC3(CCN(C(=O)c4cc(C(F)(F)F)cc(C(F)(F)F)c4)CC3)C2)c1`, the AC50 result was “inactive”.

`CCCC1c2c(ccc3ccccc23)Oc2ccc3ccccc3c21`: the AC50 was 0.631 µM (active).

With `C[C@@H](c1ccccc1)N1C(=O)[C@H]2[C@H]3[C@H](O)[C@H](O)C/C(=N/OC[C@@H](O)COCc4ccco4)[C@H]3CC[C@@H]2C1=O`, the activity, negative = inhibition was -25% [at 11.4 µM].

Take `O=c1c(-c2ccccc2)nc2cnc(N3CCOCC3)nc2n1C1CC1`: the AC50 result was “inactive”.

For `CO[C@]1(NC(=O)Cc2cccs2)C(=O)N2C(C(=O)O)=C(COC(N)=O)CS[C@H]21`, the AC50 result was “inactive”.

Take `CCCn1c(/C=C/c2ccccc2)nc2ccccc21`: the AC50 was 7.94 µM (active).

`COc1cc(OC)c2c(c1Cl)O[C@@]1(C2=O)[C@H](C)CC(=O)C[C@@H]1OC`: the AC50 entry was “inactive”.

For the compound `Cn1sc(NC(=O)c2ccccc2)nc1=O`, the AC50 entry is “inactive”.

Turning to `Cc1ccccc1-c1nccc(NCCN2CCOCC2)n1`, the AC50 is 10 µM (active).

Consider `CCN(CC)C(=O)CCNS(=O)(=O)c1ccc(C)cc1`, for which the AC50 was 5.01 µM (active).

For `O=C(O)Cn1c(-c2ccccc2)nc2ccccc21`, the AC50 result is “inactive”.

On to `O=C1[C@@H]2[C@H]3[C@H](O)[C@H](O)C/C(=N/OCc4ccccc4)[C@H]3CC[C@H]2C(=O)N1c1ccc(F)cc1F`, for which the activity, negative = inhibition was -4.38% [at 11.4 µM].

With `Cc1ccc2c(c1)N(CC(=O)NC1CCC(C)CC1)C(=O)CO2` (stereo unspecified), the AC50 was 2.82 µM (active).

With `CC1(C)OC(C(N)=O)C(C(N)=O)O1` (stereo unspecified), the AC50 result is “inactive”.

In the case of `O=c1n(-c2ccccc2)c(=O)n2n1CC[C@H]1/C(=N\OC[C@@H](O)COCc3ccco3)[C@H]3O[C@@H]3[C@@H](O)[C@@H]12`, the activity, negative = inhibition was 18.2% [at 11.4 µM] and 1.03% [at 11.4 µM].

For `COc1ccc(C(=O)Nc2ccc3c(c2)nc(CN2CCN(C(C)=O)CC2)n3C)cc1`, the AC50 entry was “inactive”.

Turning to `CC(=O)/C(=N\N=C(N)N)c1ccccc1`, the activity, negative = inhibition was 102% [at 11.4 µM].

With `COC(=O)CNC(=O)CN1C(=O)N(c2ccc(Cl)cc2)C(N(O)C(=O)Nc2ccc(Cl)cc2)C1(C)C` (stereo unspecified), the half-maximal activity concentration (AC50) was 14.1 µM (active).

As for `S=C1N[C@H](c2ccccc2)N[C@H](c2ccccc2)S1`, the AC50 was 3.98 µM (active).

For `CC(=O)O[C@]1(C)N=NC2(CCCCC2)O1`, the activity, negative = inhibition is 5.37% [at 11.4 µM].

Consider `NCCS(=O)O`, for which the AC50 entry was “inactive”.

As to `COc1cccc(Cn2c(=O)c(CCc3ccccc3)nc3cnc(N4CCNCC4)nc32)c1`, the AC50 was 25.1 µM (active).

`CCOC(=O)Cn1c(CN(Cc2ccccc2)Cc2ccccc2)nc2c1c(=O)[nH]c(=O)n2C`: the AC50 was 15.8 µM (active).

In the case of `COc1cccc(C(C(=O)Nc2ccc(F)cc2)N(C(=O)Cn2nnc3ccccc32)C2CC2)c1` (stereo unspecified), the AC50 was 20 µM (active).

For `Cc1cc(O)c(C(C)C)cc1CN1CCCCC1`, the activity, negative = inhibition was 32.6% [at 11.4 µM].

On to `Oc1cc2c(c(Cl)c1O)CCNC[C@H]2c1ccccc1`, for which the AC50 entry was “inactive”.

Turning to `O=C(OCCN1CCCCC1)c1c[nH]c2ccccc12`, the AC50 entry is “inactive”.

Turning to `COc1cc2c(cc1OC)C(C(=O)Nc1ccc3c(c1)OCCO3)C(c1cccnc1)N(C)C2=O` (stereo unspecified), the AC50 entry is “inactive”.

On to `COc1ccc(-c2nc3cnc(N4CCN(C)CC4)nc3n(C3CC3)c2=O)cc1`, for which the AC50 result was “inactive”.

With `O=C(O)c1cccc(C(=O)O)c1S(=O)Cc1ccccc1` (stereo unspecified), the activity, negative = inhibition is 41.5% [at 11.4 µM].

In the case of `O=C(NC(=S)Nc1ccc(C(=O)N2CCOCC2)cc1)c1ccc([N+](=O)[O-])cc1`, the AC50 result is “inactive”.

For the compound `Cc1cc([N+](=O)[O-])nn1Cc1ccccc1F`, the AC50 was 11.2 µM (active).

Consider `CN1CCN(c2ccnc(-c3ccoc3)n2)CC1`, for which the AC50 result was “inactive”.

Turning to `CC(C)c1ccc(NC(=O)N(CCc2nc3ccccc3[nH]2)C2CCCC2)cc1`, the AC50 was 7.08 µM (active).

Take `CC1=C(C(=O)O)N2C(=O)C(NC(=O)c3ccn(C)n3)C2SC1` (stereo unspecified): the concentration at half-maximal activity (AC50) is 25.1 µM (active).

Consider `Nc1nc(-c2ccccc2)c(-c2ccccc2)s1`, for which the concentration at half-maximal activity (AC50) was 8.91 µM (active).

As for `Cc1cccc(NC(=S)NC(=O)c2cccs2)n1`, the AC50 was 3.55 µM (active).

In the case of `C/C(CCN1CCc2nc(-c3ccccc3)c(-c3ccccc3)cc2C1)=N\O[C@@H](C)c1cn([C@H](CO)Cc2ccccc2)nn1`, the activity, negative = inhibition was -17.8% [at 11.4 µM] and -16.4% [at 11.4 µM].

As to `CCOC(=O)c1oc2ccccc2c1NC(=O)c1ccc2c(c1)OCO2`, the AC50 was 2.82 µM (active).

For `COc1ccc([C@H]2Sc3ccccc3N(CCN(C)C)C(=O)[C@H]2OC(C)=O)cc1`, the AC50 entry is “inactive”.

Regarding `CC[C@H](CO)NCCN[C@@H](CC)CO`, the activity, negative = inhibition is 22.2% [at 25.6 µM].

For `O=C(NCc1ccccn1)c1cc(-c2ccccc2Cl)on1`, the AC50 was 14.1 µM (active).

In the case of `CC1(C)[C@@H]2CC[C@]1(CC(=O)O)[C@H](Cl)C2`, the activity, negative = inhibition was 3.64% [at 11.4 µM].

As to `CC(C(=O)Nc1cccnc1)N1C(=O)C2C3C=CC(C3)C2C1=O` (stereo unspecified), the AC50 entry was “inactive”.

Turning to `COc1ccc(Oc2ncc3nc(-c4cccs4)c(=O)n(C)c3n2)cc1`, the AC50 result is “inactive”.

`NS(=O)(=O)c1ccc(NC(=O)Nc2cccc3ccccc23)cc1`: the activity, negative = inhibition is 2.76% [at 11.4 µM].

On to `CN=C(NC#N)Nc1ccc(C2=NNC(=O)C[C@@H]2C)cc1`, for which the AC50 result is “inactive”.

With `CCOC(=O)C1CCN(c2c(NCc3ccc(C(=O)NCCC(C)C)cc3)c(=O)c2=O)CC1`, the AC50 is 3.16 µM (active).

As for `Cc1ccc(C(=O)NC(=S)NCC(=O)c2ccccc2)cc1`, the AC50 entry is “inactive”.

In the case of `COc1ccc2c3c([nH]c2c1)[C@@H]1C[C@@H]2[C@@H](C[C@H](O)[C@H](OC)[C@H]2C(=O)O)CN1CC3`, the AC50 result is “inactive”.

For the compound `Clc1ccc(CSc2nnc(-c3sccc3-n3cccc3)o2)cc1`, the half-maximal activity concentration (AC50) is 1.12 µM (active).

As for `CS(=O)(=O)N1CCC[C@@]2(CCN(c3ncccn3)C2)C1`, the AC50 entry was “inactive”.

Take `CCOc1ccc(N2C(=O)/C(=C/c3cc(OC)c(OC)c(OC)c3)N(CC(=O)OC)C2=S)cc1`: the AC50 is 3.55 µM (active).

On to `COCCn1c(=O)c(-c2ccc(Cl)cc2)nc2cnc(N(C)C)nc21`, for which the AC50 result is “inactive”.

Consider `CCOC(=O)c1ccc2nc(C)c(CCC(C)=O)c(Cl)c2c1`, for which the AC50 was 5.62 µM (active).

As for `COC(=O)c1cc(OC)c(OC)cc1NC(=O)CSc1ccccc1`, the AC50 is 3.16 µM (active).

On to `CCOc1ccc(-c2c[n+](=O)c3c(n2[O-])CCCC3)c(OCC)c1`, for which the AC50 result is “inactive”.

For `Cn1cccc1C(=O)N1CCC2(CCN(C(=O)Nc3ccccc3)CC2)CC1`, the AC50 entry is “inactive”.

Turning to `CC(C)OC(=O)C(CC(=O)O)N1CCOCC1` (stereo unspecified), the AC50 entry is “inactive”.

`COCC(=O)N1CCC2(CC1)CN(C(=O)Nc1cccc(F)c1)C2`: the AC50 entry was “inactive”.

Consider `N=c1nc(N2CCCCC2)cc(N)n1O`, for which the AC50 result was “inactive”.

Consider `Cc1ccc2c(c1)nnn2C1CCN(CC(=O)N2c3ccccc3CC2C)CC1` (stereo unspecified), for which the half-maximal activity concentration (AC50) was 10 µM (active).

For `FC(F)(F)c1nc(N2CCCC2)ncc1-c1nnnn1-c1ccccc1`, the AC50 is 0.631 µM (active).

Take `Clc1ccc(CSCCc2ccncc2)cc1Cl`: the AC50 was 0.1 µM (active).

On to `CCC/C=C(\CCC)C(NS(C)(=O)=O)c1ccccc1` (stereo unspecified), for which the AC50 is 7.94 µM (active).

With `CC(C)(C)c1ccc(O)c(CN(Cc2cc(C(C)(C)C)ccc2O)C2CCCCC2)c1`, the AC50 was 1.58 µM (active).

On to `CCOc1cc(CNCCO)c(Cl)cc1OCC(=O)NCCc1ccccc1`, for which the half-maximal activity concentration (AC50) is 4.47 µM (active).

Regarding `Clc1ccccc1-c1cc(NCc2ccccc2)ncn1`, the half-maximal activity concentration (AC50) is 7.94 µM (active).

For the compound `CC(C)Oc1ccc(N2CC(C(=O)OCC(=O)NCc3ccccc3)CC2=O)cc1` (stereo unspecified), the AC50 was 15.8 µM (active).

Take `C/C(CC(=O)NCc1ccco1)=N\NC(=O)Cc1ccccc1`: the AC50 entry was “inactive”.

Turning to `COc1ccc2nc(NCN3C(=O)c4ccccc4C3=O)sc2c1`, the AC50 was 2.51 µM (active).

In the case of `O=C1c2ccccc2C2=Nc3ccccc3SC(c3ccccc3F)C12` (stereo unspecified), the AC50 was 1.58 µM (active).

For `C=C(C)COc1ccc(-c2n[nH]c(C)c2-c2ccc(OC)cc2)c(O)c1`, the AC50 is 2.24 µM (active).

Turning to `CCCCCOC(=O)c1c(N)n(CCOC)c2nc3ccccc3nc12`, the AC50 is 14.1 µM (active).

`c1ccc2c(NCCN3CCOCC3)nc(-c3ccoc3)nc2c1`: the AC50 result was “inactive”.

As to `C=CCN(CC=C)CC(O)Cn1c2ccccc2c2ccccc21` (stereo unspecified), the AC50 was 0.562 µM (active).

Regarding `CCOC(=O)N1CCN(CC(=O)c2ccc3c(c2)CCN3)CC1`, the AC50 is 14.1 µM (active).

Consider `C[C@@H](COc1ccccc1)N(CCCl)Cc1ccccc1`, for which the AC50 was 2 µM (active).

On to `O=C(Nc1ccc2ncccc2c1)Nc1ccc2ncccc2c1`, for which the activity, negative = inhibition is 14.5% [at 11.4 µM].
